Measurements: PubChem BioAssay (NCATS)
Records with an inconclusive call do not appear. Where a call stands in place of a potency, no number is given. Unmarked numbers belong to inactive results. Calls of active or inactive are those of the source. The call rests on the fitted dose curve; in most records, active means well fitted cell-killing curve with a large enough effect; inconclusive means small, poorly fitted or top-dose-only effect; inactive means flat fitted curve, though single readings scatter.

Test: qHTS of pediatric cancer cell lines to identify multiple opportunities for drug repurposing: Primary screen for control Hh wild type fibroblast cells (AID 1347106); further: nearly all actives have a fitted effect of over 55% in size;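 on activity change, negative = cytotoxic: a drop in luminescence marks cytotoxicity and a rise apparent proliferation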
Conditions: Hh wild-type fibroblast viability, CellTiter-Glo luminescence, 48 h; series mostly up to 46 µM
Excerpt: Drug repurposing or repositioning has been offered as a strategy for drug development in oncology programs. This approach has special potential for childhood cancers and other rare or orphan diseases, where the expected return on new drug development has been a disincentive to pharmaceuticals.
In this project we exploit the poly-pharmacology of drugs to discover new indications via phenotypic screening of a panel of 19 well-characterized cell lines derived from solid tumors seen in children and adolescents. The goal is to identify approved drugs with previously unrecognized anticancer properties that has the potential to reveal new mechanisms and biological processes involved in carcinogenesis or drug resistance. We employed a titration-based paradigm (quantitative high-throughput screening or qHTS), where all compounds were tested at multiple concentrations for their effect on cell viability. Concentration-response curves (CRCs) were derived directly from the primary screen, and both potency and efficacy values were used to identify compounds with robust bioactivity profiles. We screened the NIH Chemical Genomics Center (NCGC) Pharmaceutical Collection (NPC) and Mechanism Interrogation Plate (MIPE) small molecule collections of approved and investigational compounds against these cell lines; and measured metabolically active cells after 48 hours of compound treatment as a proxy for cell viability.
Assay Submitter: Nathalia J. Martinez, National Center for Advancing Translational Sciences, National Institutes of Health, Rockville, MD, USA; email: natalia.martinez@nih.gov
[1] Shen, M et al. Quantitative high-throughput phenotypic screening of pediatric cancer cell lines identifies multiple opportunities for drug repurposing. Oncotarget 2017 Dec 19;9(4):4758-4772. PMID 29435139.
The cells were obtained from University of North Carolina (UNC), Pediatric Preclinical Testing Program (PPT), and Coriell Institute (CI).
qHTS cell viability assay:
Cells were assayed in growth media at a density of 500-1,000 cells/well. Five microliters of cells were dispensed into 1,536-well, white, solid-bottom, TC-treated plates (Greiner Bio One) using a multidrop dispenser and incubated at 37 degrees C, 5% CO2, under a humidified atmosphere for 5 hours. Twenty-three nanoliters of compounds and controls (neutral control DMSO or positive control bortezomib at final concentration of 2.3 µM) were subsequently transferred by Kalypsys pintool. For primary screens, the MIPE collection was tested at 11-point dilutions (final concentrations range from 0.78 nM to 46 µM) and the NPC collection at 8-point dilutions (final concentrations range from 0.59 nM to 46 µM). Compounds tested in follow-up screens were assayed at 11-point dilutions. Cells were incubated for 48 hours, followed by addition of 3 µL of CellTiter-Glo (Promega). After a 15 min incubation at room temperature, samples were analyzed for luminescence intensity using a ViewLux High-throughput CCD imager equipped with clear filters.
Potency means the concentration at half of the fitted maximal effect.

SMILES | Potency | activity change, negative = cytotoxic
CN1C[C@H](CNC(=O)OCc2ccccc2)C[C@@H]2c3cccc4c3c(cn4C)C[C@H]21 | inactive | –
CC(C)(N)Cc1ccc(Cl)cc1 | inactive | –
CCN(CC)CCOC(=O)C(O)(c1ccccc1)c1ccccc1 | inactive | –
C[C@@H]1O[C@@H](O[C@H]2C[C@@H](O)[C@]3(CO)[C@H]4[C@H](O)C[C@]5(C)[C@@H](C6=CC(=O)OC6)CC[C@]5(O)[C@@H]4CC[C@]3(O)C2)[C@H](O)[C@H](O)[C@H]1O | 14.8 nM (active) | –
COc1ccc(C(CN(C)C)C2(O)CCCCC2)cc1 (stereo not given) | inactive | –
O=C(NC(O)C(Cl)(Cl)Cl)NC(O)C(Cl)(Cl)Cl (stereo not given) | inactive | –
CNC(=O)c1ccc(N2C(=S)N(c3ccc(C#N)c(C(F)(F)F)c3)C(=O)C23CCC3)cc1F | 13200 nM (active) | –
OCCOc1ccccc1 | inactive | –
O=C1CC[C@@]2(O)[C@H]3Cc4ccc(O)c5c4[C@@]2(CCN3CC2CC2)[C@H]1O5 | inactive | –
Cc1ccc2c(c1)C1CN(C)CCC1N2 (stereo not given) | inactive | –
c1ccc(C2CC2)c(OCC2=NCCN2)c1 | inactive | –
CC1=C2C[C@@H]3[C@@H](CC=C4C[C@@H](O)CC[C@@]43C)[C@@H]2CC[C@]12O[C@H]1C[C@H](C)CN[C@H]1[C@H]2C | inactive | –
N[C@@H]1C[C@H]1c1ccccc1 | inactive | –
c1ccc2c(c1)Nc1ccccc1S2 | inactive | –
FC(F)(F)c1cccc(C2=CCN(CCc3ccc4ccccc4c3)CC2)c1 | inactive | –
Nc1ccncc1 | inactive | –
C[C@]12CC[C@H]3[C@@H](CCC4=CC(=O)CC[C@@H]43)[C@@H]1CC[C@@H]2OC(=O)CCc1ccccc1 | inactive | –
NCC1(CC(=O)O)CCCCC1 | inactive | –
C=C1CC[C@@]2(O)[C@H]3Cc4ccc(O)c5c4[C@@]2(CCN3CC2CC2)[C@H]1O5 | inactive | –
CC(C)(C)NCC(O)c1cc(Cl)c(N)c(Cl)c1 (stereo not given) | inactive | –

SMILES | Potency | activity change, negative = cytotoxic
COc1ccc(C(=O)c2c(C)n(CCN3CCOCC3)c3ccccc23)cc1 | inactive | –
Cc1cccc(C)c1NC(=O)CN1CCCC1=O | inactive | –
NCC(CC(=O)O)c1ccc(Cl)cc1 (stereo not given) | – | 6.77% [at 0.597 µM]
C[C@H]1O[C@@H](O[C@H]2[C@@H](O)C[C@H](O[C@H]3[C@@H](O)C[C@H](O[C@H]4CC[C@@]5(C)[C@H](CC[C@@H]6[C@@H]5CC[C@]5(C)[C@@H](C7=CC(=O)OC7)CC[C@]65O)C4)O[C@@H]3C)O[C@@H]2C)C[C@H](O)[C@@H]1O | 841 nM (active) | –
O=P1(NCCCl)OCCCN1CCCl (stereo not given) | inactive | –
NP(N)(=O)NC(=O)c1ccc(F)cc1 | inactive | –
CC(=O)[C@H]1CC[C@H]2[C@@H]3CC[C@H]4C[C@H](O)CC[C@]4(C)[C@H]3C(=O)C[C@]12C | inactive | –
COC1(CS(=O)c2ccccc2)CCN(CCc2c[nH]c3ccc(F)cc23)CC1 (stereo not given) | inactive | –
Clc1ccc(CCC(Cn2ccnc2)Sc2c(Cl)cccc2Cl)cc1 (stereo not given) | inactive | –
Oc1cc(Cl)ccc1Oc1ccc(Cl)cc1Cl | inactive | –
CC(C)(C)CC(C)(C)c1ccc(O)cc1 | inactive | –
O=c1[nH]c2ccccc2n1CCCN1CCC(n2c(=O)[nH]c3cc(Cl)ccc32)CC1 | inactive | –
CN(C)CCc1ccc(O)cc1 | inactive | –
CCCC(C)(COC(N)=O)COC(=O)NC(C)C (stereo not given) | inactive | –
C=C(C)[C@H]1Cc2c(ccc3c2O[C@@H]2COc4cc(OC)c(OC)cc4[C@@H]2C3=O)O1 | inactive | –
O=C(O)C(=O)c1cn(Cc2ccccc2)c2ccc(-c3ccc(OC(F)(F)F)cc3)cc12 | inactive | –
CC[N+](CC)(CC)CC | inactive | –
CC(C)CC(N(C)C)C1(c2ccc(Cl)cc2)CCC1 (stereo not given) | inactive | –
COC[C@@H](NC(C)=O)C(=O)NCc1ccccc1 | inactive | –
O=c1[nH]c2ccccc2n1C1CCN(CCCC(c2ccc(F)cc2)c2ccc(F)cc2)CC1 | inactive | –
